Assay results from PubChem BioAssay.
Calls of active or inactive are those of the source.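 How the source made its calls: active means visually confirmed hit in the image check and inhibition above 20%; inconclusive means visually confirmed hit but inhibition not above 20%; inactive means no visual hit in the image check.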

Experiment: inhibitors of E-selectin induction by TNFa, primary screen, imaging, HUVEC, immunofluorescence, MLSMR starter and 10KST1 sets (AID 487);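 on inhibition: signal is fraction of cell area covered by stained E-selectin grains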;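 on nuclei count: 100% = median nuclei count of all wells on the same plate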
Details: HUVEC TNFalpha-induced E-selectin immunofluorescence imaging, at 2 µM; inhibition: stronger effect = higher value; nuclei count: measured here: cell number, toxicity
For `Cc1ccc(S(=O)(=O)N2CCOCC2)cc1C(=O)Nc1ccc(-c2cn3ccsc3n2)cc1`, the nuclei count was 122% and the inhibition was -29.6% (inactive). For `Cc1ccc(S(=O)(=O)NCCc2ccncc2)cc1`, the inhibition was -47.2% (inactive) and the nuclei count was 106%. In the case of `O=C(NCc1ccco1)C1Cc2ccccc2CN1S(=O)(=O)c1ccccc1F` (stereo not drawn), the inhibition is reported as -30% (inactive) and the nuclei count is reported as 98.1%. With `Cc1ccccc1NC(=O)c1c(F)c(F)c(F)c(F)c1F` the nuclei count was 135% and the inhibition was -102% (inactive). With `CC(C(=O)N1CC2(C)CC1CC(C)(C)C2)N1C(=O)c2ccccc2C1=O` (stereo not drawn) the nuclei count was 95.5% and the inhibition was -114% (inactive). In the case of `O=c1c2c3nc4ccccc4nc3n(CC3CCCO3)c2ncn1CCc1ccccc1` (stereo not drawn), the nuclei count is reported as 107% and the inhibition is reported as -90.8% (inactive). In the case of `COC(=O)C1=C(C)NC(=O)C1(NC(=O)c1cccnc1)C(F)(F)F` (stereo not drawn), the inhibition is reported as -68.7% (inactive) and the nuclei count is reported as 103%. In the case of `CCCn1c2ccccc2c2nnc(SCC(=O)OCC)nc21`, the inhibition is reported as 14.6% (inactive) and the nuclei count is reported as 104%. For `O=C(Nc1ccc(Cl)cc1C(=O)Nc1ccncc1)c1ccco1`, the nuclei count was 101% and the inhibition was -148% (inactive). With `COCCOC(=O)C1=C(C)N=c2s/c(=C\c3cccs3)c(=O)n2C1c1cccs1` (stereo not drawn) the nuclei count was 110% and the inhibition was -148% (inactive). In the case of `Cc1cc2ncc(C(=O)Nc3ccccc3)c(C)n2n1`, the nuclei count is reported as 93.8% and the inhibition is reported as 27.5% (inactive). In the case of `Cn1c(SC/C=C/c2ccccc2)nnc1-c1cnccn1`, the nuclei count is reported as 95.1% and the inhibition is reported as 6.2% (inactive). For `CCn1c(=O)n(CC(=O)Nc2cc(OC)ccc2OC)c(=O)c2ccccc21`, the inhibition was -1.5% (inactive) and the nuclei count was 99.5%. For `CCOC(=O)COc1ccc(S(=O)(=O)N2CCc3ccccc3C2)cc1`, the nuclei count was 96% and the inhibition was -5.1% (inactive).
